Measurements taken from PubChem BioAssay (NCATS).
Results filed as inconclusive are left out. Entries that show only a call come without a potency. Unmarked numbers belong to inactive results. Calls of active or inactive are those of the source. The call rests on the fitted dose curve; in most records, active means well fitted cell-killing curve with a large enough effect; inconclusive means small, poorly fitted or top-dose-only effect, or effect the other way; inactive means no such curve, though single readings can be large or run the other way.

assay: Viability qHTS for spleen associated tyrosine kinase inhibitor (SYKi) naive MV4-11 cells (AID 1963823); conditions: MV4-11 AML viability, CellTiter-Glo luminescence, 72 h; series mostly up to 45 µM; further: nearly all actives have a fitted effect of over 40% in size
Outline: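 Seeding of 500 SYKi-naive MV4-11 cells per well onto pre-dispensed compounds preceded a 72 hr incubation at 37 C. Luminescent CellTiter-Glo signal, read after 10 min at room temperature, reflected viable cells.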
Potency means the concentration at half of the fitted maximal effect.

Row | SMILES | Potency | viability (% of control)
1 | C=CCc1ccc(O[C@@H]2O[C@H](CO)[C@@H](O)[C@H](O)[C@H]2O)c(O[C@@H]2O[C@H](CO)[C@@H](O)[C@H](O)[C@H]2O)c1 | inactive | 
2 | COc1cc2ncnc(Nc3cccc(O)c3)c2cc1OC | 0.411 µM (active) | 
3 | CN[C@@H]1[C@@H](O)[C@@H](O[C@@H]2[C@@H](O)[C@H](O[C@H]3O[C@@H]([C@@H](C)NC)CC[C@H]3N)[C@@H](N)C[C@H]2N)OC[C@]1(C)O | inactive | 
4 | CCOC(=O)COc1ccc2c(c1)C[C@@H](NC[C@H](O)c1cccc(Cl)c1)CC2 | 18.4 µM (active) | 
5 | CCC(CCO[C@@H]1O[C@H](CO[C@H]2OC[C@](O)(CO)[C@H]2O)[C@@H](O)[C@H](O)[C@H]1O)C(C)(C)O (some centres not stated) | inactive | 
6 | C[C@@H]1O[C@@H](O[C@H]2[C@H](OC(=O)[C@]34CCC(C)(C)C[C@H]3C3=CCC5[C@@]6(C)CC[C@H](O[C@@H]7O[C@H](C(=O)O)[C@@H](O)[C@H](O)[C@H]7O[C@@H]7O[C@H](CO)[C@H](O)[C@H](O)[C@H]7O)[C@@](C)(C=O)C6CC[C@@]5(C)[C@]3(C)C[C@H]4O)O[C@H](C)[C@H](O[C@@H]3O[C@H](C)[C@H](O)[C@H](O)[C@H]3O)[C@@H]2O)[C@H](O)[C@H](O)[C@H]1O[C@@H]1OC[C@@H](O)[C@H](O[C@@H]2O[C@H](CO)[C@@H](O)[C@H](O)[C@H]2O)[C@H]1O (some centres not stated) |  | 5.74% [at 4.97 µM]
7 | COc1ccc(C(=O)OC2C3C=COC(OC4OC(CO)C(O)C(O)C4O)C3C3(CO)OC23)cc1OC (configuration not stated) | inactive | 
